Experimental data from publication PMC13494018.

B1: d6r1_design_ppi_617_dldesign_0_cycle1_af2pred (protein)
chain: AAAQAQQLMNEALALLFEAARKAPDPSEILRAASKAAQGHLSGSLAEEALAYIREVAEKYPEVAELINEAAELYAQAAKL
B2: d6r1_design_ppi_397_dldesign_0_cycle1_af2pred (protein)
chain: GEEEEEKKRKEEIKKAIKEAAEKAKEAGPAETRPEIEAAEKLALEDPKAGMNRLLAIGAREPATAPYLVEGAEKVSALLKS
B3: d6r1_design_ppi_583_dldesign_0_cycle1_af2pred (protein)
chain: MNIEELTALAEEHEAKAKALAAAGAPAIEVVSAATLAVRYYNEAAKLLAKIDPAKAKEYTAKAEAIRAAAAAYIRAQLARSAAA
B4: d6r1_design_ppi_398_dldesign_0_cycle0_af2pred (protein)
chain: STAASLATGARVIANLFERAIEAAADPATRAEAEGLARSAAEIGALIGPELAAIAEAGLAAIGDLAAMRAELERVRALAAAA
B5: d6r1_design_ppi_761_dldesign_0_cycle0_af2pred (protein)
chain: AEEKERLKELAKFAKEALKKVEELRAAIKANADDPAAVAAARDAMIALAKEAAEKDAEVGNAVMIALGDPEKGVEKLKEVTEKLEKAA
B6: d6r1_design_ppi_807_dldesign_0_cycle1_af2pred (protein)
chain: AQAKRVSLAAALALLNSAIDAAADPKSAAALAEQAADLLESTGEAAPLGKKAKEAAKLLLEDPEKGKALAKEVAKKAAELLAKT
B7: d6r1_design_ppi_759_dldesign_0_cycle1_af2pred (protein)
chain: AAETERALRNAKAYATAAEHAAKAHPESPELKKLAAEAKAYYKKAAAAYAAGKKEEALKYAQKAIEKAAEAFSLLS
B8: d6r1_design_ppi_785_dldesign_0_cycle1_af2pred (protein)
chain: AAAASAAQTATITRAAVASGNTFDAARAGAEMLHYQDPAVGEEVAKTVEEAKKLSPEEAKAAILAKFDAIAARYA
B9: d6r1_design_ppi_801_dldesign_0_cycle0_af2pred (protein)
chain: AALAALTAEANARANAILGRAFAEALARTRAGESPAPVFAAAAAELRRLGEESNPEGRAIADSGIALLQAAA
B10: d6r1_design_ppi_887_dldesign_0_cycle1_af2pred (protein)
chain: AAVEEATAKAKELREKATKLALEGIRTGNQELVEKAKEKAEKAKELGESSNEEAKEYAKVALAVAEMAKAAL
B11: d6r1_design_ppi_381_dldesign_0_cycle1_af2pred (protein)
chain: DEARAIIVSSLSEAAALDPAVAPLAMRAAALSINPATAAAAMAEAIAAMRAAGATVPEVAALADRAEAAA
B12: d6r1_design_ppi_484_dldesign_0_cycle1_af2pred (protein)
chain: GEEAERESKEALERVRELLRRLNELAAQRAAHPAELRATAAALVEAGKEALANPNASEEAKQLGAFGVTLGQTVLAALDAAAA
B13: d6r1_design_ppi_463_dldesign_0_cycle0_af2pred (protein)
chain: GLIEELLAEARAEVEAEIAARREEARRLAAEGEESEDTEEKRARAEELLAEAAEREAQADSIAAQAAFRRAAELTRQLAAAA
B14: d6r1_design_ppi_311_dldesign_0_cycle1_af2pred (protein)
chain: MTPEEVAARAAELLAWLRAQAALDPEMAALGAAGLELVLAHSPELAARAVRQLERARRMPPADALRVGALIAQAYAAQVERARA
B15: d6r1_design_ppi_518_dldesign_0_cycle0_af2pred (protein)
chain: SAATLAQYNQLSGQASRLLMQAAQTGSVELAQQALQYAQQALQLAQQASANNAEGAKQLLEIAQATLAAVQ
B16: d6r1_design_ppi_812_dldesign_0_cycle0_af2pred (protein)
chain: SAELAERLRRISELFRKAIESGVEEAKRYVEEAAREFARLSGDEERGRELAREAKEAVELGEEGKEAVRAVAQRMLLYGAQAA
B17: d6r1_design_ppi_759_dldesign_0_cycle0_af2pred (protein)
chain: MAKVEQLLNNAKAYAGAAENAARTHSENPELQKLAKEAKEYYEKAEKAYKEGKLKEAEEYAKKAIEKAAEAFSLLQ
B18: d6r1_design_ppi_377_dldesign_0_cycle1_af2pred (protein)
chain: MEDEELAEKIRERAKEAIAQIRASSPEQAALLAGTLVAEFGEWARSGTPEVAAVAHEEMNRVTGEAAKVIA
B19: d6r1_design_ppi_829_dldesign_0_cycle0_af2pred (protein)
chain: EEAKKKAEELIAEVKAYADAAAAAAAAAGAARGAAAAALAAAAIAGIKNIAKAAEEEIKEAAEDPEKQKEIAERAKENIDKILAVALG
B20: d6r1_design_ppi_848_dldesign_0_cycle0_af2pred (protein)
chain: AAAETGLKILEATVQALLKNASKYSAEAVKKLSEVLKASAEAEAKAGGEKLKERAKEIKKLAEEAEKKAKEAAKAKAE
B21: d6r1_design_ppi_478_dldesign_0_cycle1_af2pred (protein)
chain: AAARAAAQQLLMEVAEELIKLGAKEAARLALRAIGLLLSDPAQGVAAAKEAAKKAKEEAPENGEELAKKLEEAAKLAAA
B22: d6r1_design_ppi_695_dldesign_0_cycle1_af2pred (protein)
chain: EAAARQAAINAAALAVAKAVVDKAFADQSPAVVAGAKTMVTMIVNLYADPAKRPQAEALAENSHPAVREAVDAGLAAAAALAAA
B23: d6r1_design_ppi_575_dldesign_0_cycle0_af2pred (protein)
chain: SAEEEAAKEEAKAVLAQAEAILEQAKALAAQQPWAAGIAALARTAIRLAKESLEKGLELLPDAKALTEAAAGIVAAA
B24: d6r1_design_ppi_575_dldesign_0_cycle1_af2pred (protein)
chain: GAALAAQRAEAREVLARARAIEAQAQALAATQPAAAGIGSLARQAIELASRSLEEGLELLPSARALVEVAAGIVAAA
B25: d6r1_design_ppi_373_dldesign_0_cycle1_af2pred (protein)
chain: EKEELIKKAKEALEKAKKAAKEAAADPELAKKAKKLAEEAKKAVEKAKKSGKEEAKKLAEKAKAAAAKAEAYALLAQGRAAA
B26: d6r1_design_ppi_270_dldesign_0_cycle1_af2pred (protein)
chain: EEEKREAAREITERAIEEIRAAAERAAAAGQPGAGVEAGMKIGAEAVRRVREKGTEELAEEAARRMNAALAEAIRAAMALAR
B27: d6r1_design_ppi_468_dldesign_0_cycle1_af2pred (protein)
chain: AQAALDAAIAAARAAAALAREAGDDTAAAFFESAALVLEGGPANMPLAIRLTEAGIRSARARLDPATAAKVAALGEAAIAAARAAAAA
B28: d6r1_design_ppi_900_dldesign_0_cycle1_af2pred (protein)
chain: GEEAAREAEELERRAEELEELARRARELSAEELTEAALEAVRLANRAHALMTAGAPPEVAARLQEVAARALEAAERLSREAREKRA
B29: d6r1_design_ppi_821_dldesign_0_cycle1_af2pred (protein)
chain: AAAQARAEARALNERARALLAAAPVGRAAEAEALATRALGLALAHREAFSNAEMTDILRTLARAAGAARQQAA
B30: d6r1_design_ppi_719_dldesign_0_cycle0_af2pred (protein)
chain: AAAAAAEAARQASAEKAKQLGLDLAEDARRLTEAGGSPAAVQAALNSAEAVARNLAAMGEVGKPFAEEVLKAAEEARKLAA
B31: d6r1_design_ppi_463_dldesign_0_cycle1_af2pred (protein)
chain: GPFEAAYAEALAEVEAEIAALKAEAEKVAAAGKKTGKTAEAAAKAEELKAKAAELEAQKESIAAQRAFRRLAAQTAAQAAAA
B32: d6r1_design_ppi_848_dldesign_0_cycle1_af2pred (protein)
chain: AAGEKALEILKKTAQALLKNAPLLTAEAAAKLAKVIIDAAWAAAKKIGPEAEKVAKEVKALAKEAVAAAAAAAKARAA
B33: d6r1_design_ppi_593_dldesign_0_cycle1_af2pred (protein)
chain: SKNVELAEKAQEVVKRAKEVGKLVPEKAEEIISTSNQALAYALNPHTVAKGEKLLEEATKLVEEAEKEAK
B34: d6r1_design_ppi_699_dldesign_0_cycle1_af2pred (protein)
chain: EEEAKEKIREAAKEAAAAAKAQDPAHAPLIEAAAKEIAEAAEKGLVEAQEKANALARAHPEAAQHFSLIFAFAAQAYAEAR
B35: d6r1_design_ppi_833_dldesign_0_cycle0_af2pred (protein)
chain: MTPMSAAVAAAEEAIAAATAADPERGGRIAQEAFRGLAQATAIYVTQGKAAGDAAAEELRKRFEAEKAKVEAEAA
B36: d6r1_design_ppi_658_dldesign_0_cycle1_af2pred (protein)
chain: LEEELEKAKNEAKLLLAEAAATLLATDAKGQKAAQLLAAAIAYLDTDPEQALKDAKEALKLVPDSEKVKKALEATEKALELKKKI
B37: d6r1_design_ppi_617_dldesign_0_cycle0_af2pred (protein)
chain: AAARAQALLNEALALLFEAAARSRDGAPILRAASLAAQGFLTGEAAPEALAYIEAVAKEHPEVRELILEAARLFAEAAAL
B38: d6r1_design_ppi_377_dldesign_0_cycle0_af2pred (protein)
chain: EEERRRAEELRRRAEEAIERIRASTPEEAARIAGELVAWLGEEARAGTPELAEEARREMARVTREAARVLA

These binders were tested against CD276, Q5ZPR3.
Sequence of CD276, Q5ZPR3 (Q5ZPR3 whole entry): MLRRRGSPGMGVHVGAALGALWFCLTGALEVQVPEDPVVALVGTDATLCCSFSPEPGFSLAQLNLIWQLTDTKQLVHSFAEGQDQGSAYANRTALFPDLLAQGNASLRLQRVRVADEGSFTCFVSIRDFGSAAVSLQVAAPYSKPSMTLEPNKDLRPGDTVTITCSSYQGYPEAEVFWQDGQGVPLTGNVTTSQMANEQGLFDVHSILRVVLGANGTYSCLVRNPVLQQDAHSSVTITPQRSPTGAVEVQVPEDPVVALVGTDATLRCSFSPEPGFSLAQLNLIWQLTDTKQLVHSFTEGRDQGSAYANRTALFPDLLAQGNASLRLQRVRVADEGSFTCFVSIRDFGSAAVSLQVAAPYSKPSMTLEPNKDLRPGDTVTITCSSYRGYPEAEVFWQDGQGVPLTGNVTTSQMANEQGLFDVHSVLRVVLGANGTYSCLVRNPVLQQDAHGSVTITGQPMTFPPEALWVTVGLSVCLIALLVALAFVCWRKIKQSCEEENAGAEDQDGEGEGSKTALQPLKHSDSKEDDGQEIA

Binding in a display sort, inactive:
B1 not found, B2 not found, B3 not found, B4 not found, B5 not found, B6 not found, B7 not found, B8 not found, B9 not found, B10 not found, B11 not found, B12 not found, B13 not found, B14 not found, B15 not found, B16 not found, B17 not found, B18 not found, B19 not found, B20 not found, B21 not found, B22 not found, B23 not found, B24 not found, B25 not found, B26 not found, B27 not found, B28 not found, B29 not found, B30 not found, B31 not found, B32 not found, B33 not found, B34 not found, B35 not found, B36 not found, B37 not found, B38 not found
